From PubChem
HSP90 refold inh – HSP90 inhibitors, primary screen, cell lysate, luminescence | inhibition, % at 5.6 µM | Rabbit reticulocyte lysate, luciferase refolding luminescence, 3 h | actives 0.91% (n = 290,000);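 active = inhibition above the screen-wide mean plus 3 SD, computed separately per campaign, cut at about 16% in these data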;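 also: 0% = DMSO wells and 100% = 60 µM geldanamycin wells; inhibitors lower the luminescence because luciferase stays unfolded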
TWEAK-Fn14 inh – inhibitors of TWEAK-Fn14 signaling, primary screen, luciferase reporter cells, uHTS; actives 2% (n = 360,000); inhibition, % at 10 µM; TWEAK-stimulated Fn14 reporter cells, luciferase luminescence, 8 h; in the data active = inhibition above about 50%
LGR2 inh – inhibitors of bursicon-induced LGR2 CRE-luciferase signal, primary screen, cell-based, HEK293, CRE-luciferase reporter, bursicon stimulation. Drosophila bursicon receptor LGR2 (rickets). bursicon-stimulated, 4 h. inhibition, % at 9.99 µM. actives 0.35% (n = 380,000). AID 720647, 2013;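 active = drop in luminescence signal, shown as inhibition above about 50% in the replicate tests, limit read from the data, passing the limit was not always enough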;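 also: agonist challenge used bursicon conditioned medium at about half maximal strength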
TROY NFkB inh – inhibitors of TROY-driven NF-kB signaling, primary screen, Q293 LMP1-TROYcd cells, NF-kB luciferase, uHTS. Q293 LMP1-TROYcd NF-kB luciferase reporter, 4 h. inhibition, % at 10 µM. AID 1347056, 2019. actives 0.98% (n = 360,000);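 active = compounds whose plate-normalised and pattern-corrected inhibition of the luciferase reporter signal at the single screening dose is 50% or more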
An asterisk follows results filed as active; . = no result shown. Compounds with a hit are over-represented: about 2.2% of the library has one in this group of screens.

SMILES	HSP90 refold inh	TWEAK-Fn14 inh	LGR2 inh	TROY NFkB inh
O=S(=O)(c1ccc2c(c1)OCCO2)N1CCC(c2nc3ccccc3s2)CC1	6	53*	21	43
Cc1ccc2nc(-c3ccc(NC(=O)CSc4nccc(=O)[nH]4)cc3)sc2c1	8	24	-28	51*
CC(=O)N1N=C(c2ccc(Cl)cc2)CC1c1ccc([N+](=O)[O-])cc1 (stereo not drawn)	-2	80*	-15	-15
COc1ccc(Cl)cc1Nc1nc(N)c2ccccc2n1	-4	-12	-20	-74
Cc1nccn1CC(=O)N/N=C/c1cccs1	3	74*	3	-5
CO[C@H]1CN(C)C(=O)c2cc(NC(C)=O)ccc2OC[C@H](C)N(C(=O)c2ccccc2F)C[C@@H]1C	.	.	-8	.
Cn1ccc2cc(-c3ccc4ncnc(NCc5cccs5)c4c3)ccc21	.	55*	.	12
Nc1ccc(-c2cc(-c3ccc(N)cc3)nc(-c3ccccc3)n2)cc1	1	6	.	3
CCOc1ccc(N(C(C)C(=O)NC2CCCCCC2)S(C)(=O)=O)cc1 (stereo not drawn)	-1	91*	.	-20
CSc1ccccc1C(=O)Nc1nc2ccccc2[nH]1	0	-26	-59	-50
Cc1c(Cl)cccc1NC(=S)N=Nc1c(O)n(CN2CCOCC2)c2ccccc12	4	105*	.	33
CCN(CC)c1ccc(/C=N/NC(=O)c2cccc(S(=O)(=O)N3CCOCC3)c2)cc1	-4	16	15	6
Cc1cc(/C=N/NC(=O)c2cccc([N+](=O)[O-])c2)c(C)n1-c1ccc(Cl)cc1Cl	-1	95*	.	.
COc1ccc(-n2c(C)cc(/C=C3\C(=O)NN(c4ccccc4)C3=O)c2C)cc1	-8	2	-59	-76
COCC(=O)N[C@H]1C=C[C@H](CC(=O)NCc2ccc(Cl)cc2)O[C@H]1CO	.	.	15	.
COc1ccc(-c2nnn(Cc3ccccc3)n2)cc1	-3	-47	-32	-45
O=C(COc1cccc(Br)c1)Nc1ccc(N2CCOCC2)cc1N1CCOCC1	.	-10	-10	-22
Cc1cccc(C)c1-n1c(C)cc(/C=N\Nc2ccc([N+](=O)[O-])cn2)c1C	9	80*	.	.
O=C1NC[C@H](c2ccccc2)OC(=O)[C@H](Cc2ccc(F)cc2)C/C=C\C[C@H]1CC(=O)N(CCO)Cc1ccccc1	.	26	58*	13
COc1ccc([N+](=O)[O-])cc1NCc1c(F)cccc1F	.	59*	8	4
CCOc1cccc2cc(-c3csc(NC(=O)CCC(=O)NCCCN4CCC(C)CC4)n3)c(=O)oc12	-3	.	.	.
Cc1nc(Oc2ccc(S(=O)(=O)N3CCOCC3)cc2Cl)c2c3c(sc2n1)CCCC3	-6	60*	10	29
O=C(Cn1ncc(Cl)c(Cl)c1=O)c1ccc(Cl)cc1	1	83*	.	13
C/C=C/c1ccc(C2[C@H]3CNC[C@@H]2N3S(=O)(=O)c2ccc(C)cc2)cc1 (stereo partly drawn)	.	.	10	.
CCCNC(=O)N1CC2(C1)[C@H](c1ccccc1)[C@H](CO)N2CC1CCCC1	.	.	-1	.
SMILES	HSP90 refold inh	TWEAK-Fn14 inh	LGR2 inh	TROY NFkB inh
COc1cc(/C=C2/SC(=S)N(Cc3ccccc3)C2=O)ccc1OCC(=O)O	2	-39	2	-12
C[C@@H]1CN([C@@H](C)CO)C(=O)c2cc(NS(=O)(=O)c3ccc(Cl)cc3)ccc2O[C@@H](C)CCCCO[C@H]1CN(C)CC1CCCCC1	.	.	22	.
CCc1nc(OCc2ccco2)c2sc3nc4c(cc3c2n1)COC(C)(C)C4	16*	21	.	10
Cc1occc(=O)c1OC(=O)Nc1ccc(Cl)c(Cl)c1	4	59*	28	36
O=C(c1ccco1)N1CCN(C(=O)c2ccco2)C1=S	.	51*	83*	27
COc1ccccc1Nc1ccc2c(O)cc(S(=O)(=O)O)cc2c1	.	79*	-4	17
Cc1ccc(C2=NNC(=Nc3ccc(F)cc3)SC2)cc1	2	22	-99	-12
CCCc1nnc(SCC(=O)Nc2ccc(OCC)cc2)n1N	3	100*	.	-1
CC=Cc1ccc2n(c1=O)C[C@@H]1[C@@H](CO)[C@H](C(=O)NCCc3cn(C)cn3)N(C(=O)C3CC3)[C@H]21 (mixture of isomers)	.	.	-2	.
CC1=C(C#N)c2nc(N)c(C#N)c(C)c2/C1=C\c1ccc(-c2ccccc2C(=O)O)o1	-1	70*	26	25
Cc1cccc(C)c1NS(=O)(=O)c1ccc(NC(=O)c2ccc(Cl)c([N+](=O)[O-])c2)cc1	-2	87*	9	68*
CCS(=O)(=O)Nc1ccc2c(c1)C(=O)N(C)C[C@@H](OC)[C@H](C)CN(Cc1nccs1)[C@H](C)CO2	.	.	2	.
O=C1C=C(c2c(O)ccc3ccccc23)c2ccccc2C1=O	.	102*	95*	49
COc1ccc(S(=O)(=O)Nc2cc(Sc3ncn[nH]3)c(O)c3ccccc23)cc1	76*	.	.	.
O=C(O)c1cccc(-c2noc(-c3cccc(Cl)c3)n2)c1	.	29	84*	-39
O=C(Nc1ccccc1)N1CCCCN2[C@H](CO)[C@H](c3ccc(C#Cc4ccccc4)cc3)[C@H]2C1	.	.	-1	.
Cc1onc(-c2c(F)cccc2Cl)c1C(=O)NCc1ccco1	3	-14	.	10
O=C(C[C@@H]1C[C@@H]2c3cc(NC(=O)C4CCC4)ccc3O[C@@H]2[C@@H](CO)O1)NCc1cc(F)ccc1F	.	.	1	.
O=c1cc(CSc2ccc(Cl)cc2)nc(-c2ccccn2)[nH]1	-2	106*	-3	-13
CS(=O)(=O)N1CC2(C1)[C@@H](c1ccccc1)[C@@H](CO)N2Cc1ccc(F)cc1	.	.	18	.
COC(=O)c1sc(NC(=S)NC(=O)c2ccccc2)nc1C	-4	7	-21	52*
CCOC(=O)c1c(C)[nH]c(C(=O)OCCOc2ccccc2C)c1C	9	27	-113	55*
CN(C)c1ccc(N=Nc2ccccc2C(=O)OCC(=O)N2CCCC2)cc1	-3	-5	-37	-51
O=C(c1cc2sccc2n1Cc1ccc(F)cc1)N1CCN(c2nc3ccccc3s2)CC1	8	65*	.	30
Cc1cccc(/C=N/NC(=O)c2cccc([N+](=O)[O-])c2)n1	1	-39	2	-34
O=C(CSc1ccc2nnc(CCNC(=O)c3ccccc3)n2n1)NCc1ccccc1	2	6	22	2
